Experimental data: PubChem BioAssay (NCI)
Compounds without any hit were thinned out: in the full panel of roughly 83,000, 20% have a hit.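 Assay: single dose, 48 h. Readout: percent growth (0 = no net growth; negative = cell death). Active: <10.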 A number with no mark means an inactive call. Calls of active or inactive are those of the source.

What follows are compounds tested on MDA-MB-468 breast (assay: NCI-60 one-dose screen, 48 h (100 = growth as untreated, 0 = no growth, -100 = all killed)). Details: 10 µM unless noted.
Compound `CCNC(=O)Oc1ccc(/C(=C(/C)Cc2ccc(OC)cc2)c2ccc(OCCN(CC)CC)cc2)cc1` has a growth of 46.6%.
`N#C/C(=C\NC(=S)N=Nc1c(O)[nH]c2ccccc12)c1nc2ccccc2s1` showed a growth of 79.8%.
`COc1ccc(Nc2nccc(N3CCN(c4c5ccc(Cl)cc5nc5ccc(OC)cc45)CC3)n2)cc1` gave a growth of 31.5%.
In the case of `COc1cc(/C(=C2/O[C@@H]([C@H]3COC(C)(C)O3)[C@H]3OC(C)(C)O[C@@H]23)c2ccc3c(c2)OCO3)cc(OC)c1OC`, the growth is reported as 69.6%.
In the case of `CCCCNC(=O)Oc1ccc(/C(=C(/CC)Cc2ccccc2)c2ccc(OCCN3CCCCCC3)cc2)cc1`, the growth is reported as 6.65% (active).
`CC(C)c1nn(-c2ccccc2)c(N2CCCCC2)c1/C=N/NC(N)=S` was tested, and the growth was 89.6%.
`O=C(COc1ccc(-c2nc3cc(Cl)c(Cl)cc3[nH]2)cc1)N=Nc1c(O)[nH]c2ccc(Cl)cc12` was tested, and the growth was 68.5%.
With `O=C(/C=C/c1ccc(Cl)cc1)c1ccc(NC(=O)N2CCN(c3cc4c(cc3F)c(=O)c(C(=O)O)cn4C3CC3)CC2)cc1` the growth was 96.6%.
For `O=C(NC1CCN(Cc2ccccc2)CC1)c1cc(C(=O)NC2CCN(Cc3ccccc3)CC2)cc(C(=O)NC2CCN(Cc3ccccc3)CC2)c1`, the growth was 84.9%.
`COCCn1cc(-c2csc(-c3cn(C)c4ccc(F)cc34)n2)c2cccnc21` gave a growth of 21.3%.
Compound `Cc1cc(=O)n2nnc3cc(C(F)(F)F)ccc3n12` has a growth of 122%.
`CC1CN(c2oc(-c3ccccc3)nc2C#N)CC(C)O1` (stereo not given) was tested, and the growth was 109%.
Compound `C=C1C(=O)O[C@H]2[C@H]1CC/C(COC(=O)n1ccnc1)=C\CC[C@@]1(C)O[C@@H]21` has a growth of 79.7%.
With `CSC1=Nc2c(c(C)c(-c3ccccc3)n2CCCCl)C2=NC(=O)CN12` the growth was 47.3%.
In the case of `COc1c(Cl)c2c(c(OC)c1OC)-c1ccc(SC)c(=O)cc1[C@@H](NC(=O)OCC(F)(F)F)CC2`, the growth is reported as -15.5% (active).
`CN1CCN(c2nc(-c3cnc4ccccc4n3)cc3ccccc23)CC1` was tested, and the growth was 9.21% (active).
`O=C1C2CC3C(CC2C(=O)[N]1[Sn]([c]1ccccc1)([c]1ccccc1)[c]1ccccc1)C1(Cl)C(Cl)=C(Cl)C3(Cl)C1(Cl)Cl` (stereo not given) was tested, and the growth was -83.1% (active).
For `CC[C@@H](C(=O)[C@@H](C)[C@@H](O)[C@H](C)[C@@H]1O[C@@H]([C@@H](CC)C(=O)O)CC[C@@H]1C)[C@H]1OC2(C=C[C@@H](O)[C@]3(CC[C@@](C)([C@H]4CC[C@](O)(CC)[C@H](C)O4)O3)O2)[C@H](C)C[C@@H]1C` (stereo not given in full), the growth was -9.66% (active).
With `COC(=O)[C@]1(CCSC)N[C@H](c2cn(-c3ccccc3)nc2C)[C@@H]2C(=O)N(c3ccccc3)C(=O)[C@@H]21` the growth was 108%.
For `COc1ccc(-c2c(-c3cc4c(c(OC)c3OC)OCO4)noc2N)cc1`, the growth was -6.43% (active).
`CC(C)c1ccc(C(=O)OC2CCCC2)cc1` showed a growth of 106%.
With `COc1ccc(-c2cn[nH]c2-c2cc(OC)c3c(c2)OCO3)cc1` the growth was 36.1%.
`COc1ccc(-c2nn(-c3cccc(Cl)c3)cc2/C=C2\C(=N)N(c3ccccc3)N=C2N)cc1` showed a growth of 57.6%.
Compound `COc1cccc2c(=O)c3c(sc12)c(NCCN(C)C)nc1ccccc13` has a growth of 12.7%.
In the case of `CCc1cccc(Cl)c1`, the growth is reported as 113%.
`CS(=O)(=O)c1ccc(N/N=C/c2c(-c3ccc(S(C)(=O)=O)cc3)[nH]c3ccc(F)cc23)cc1` showed a growth of 64.3%.
`O=C1NC(=O)N(Cc2ccccc2)CC1Br` (stereo not given) was tested, and the growth was 104%.
In the case of `CCN(CC)c1nc(SCc2ccccc2Cl)ncc1C`, the growth is reported as 69.6%.
Work on `COc1cccc(-c2cc(-c3cc4ccccc4oc3=O)nc(N)n2)c1` yielded a growth of 92.7%.
With `C=CCn1c(SCC(=O)Nc2cccc(C(=O)/C=C/c3ccccc3)c2)nc2ccccc2c1=O` the growth was 78.9%.
`OC(c1ccccc1)c1ccccn1` (stereo not given) gave a growth of 103%.
`CCC(=O)Oc1ccc2ccccc2c1` was tested, and the growth was 96.8%.
Compound `O=C(Nc1cccc2c1C(=O)c1cccc(NC(=O)c3ccc(C(=O)Nc4cccc5c4C(=O)c4cccc(NC(=O)c6ccccc6)c4C5=O)cc3)c1C2=O)c1ccccc1` has a growth of 91.3%.
In the case of `COc1cc(CNS(=O)(=O)c2ccc(C)cc2)ccc1OCc1cn(-c2ccc(Br)cc2)nn1`, the growth is reported as 95.5%.
`CCN(CC)CCOC(=O)c1cccnc1` was tested, and the growth was 94.9%.
For `O=C1Nc2ccc(Br)cc2C12Oc1ccccc1C1CC(c3ccc(F)cc3)=NN12` (stereo not given), the growth was 82.1%.
Work on `COc1cc(-c2nc(Nc3nc4ccccc4[nH]3)nc(N)c2C#N)cc(OC)c1OC` yielded a growth of 48.5%.
For `CC(C)C[C@H](C(=O)N[C@H](C(N)=O)C(C)C)N1CC=CCN(OCc2ccccc2)S1(=O)=O`, the growth was 105% [2.5 µM].
For `CCOc1cccc(/C=N/NC(=O)Cc2ccc(Nc3ccnc(C(F)(F)F)c3)cc2)c1O`, the growth was 1.86% (active).
`C/C=C/C1OC23CCCCC2C(C#N)(C(=N)O3)C1(C#N)C#N` (stereo not given) showed a growth of 77.7%.
